# YopH PTP inh: blocks Yersinia enterocolitica YopH tyrosine phosphatase. fluorescence Ex485/Em525. inhibition, % (no concentration beside the values). actives 0.16% (n = 140,000); in the data active = inhibition above about 50%
# * = called active by the depositor. Many of the other results were omitted from the sample, so hits are more common in it than they were.
SMILES,YopH PTP inh
Cc1cc(C)n2nc(SCN3C(=O)c4ccccc4C3=O)nc2n1,-32.9
Cc1ccc(C2CC(=O)Oc3cc(O)ccc32)cc1 (stereo not drawn),-14.5
CCN(CC)c1ccc(NC(=O)CN2CCN(c3ccc(F)cc3)CC2)cc1,-23.3
CCn1ncc(Br)c1C(=O)Nc1sc2c(c1C(N)=O)CCC2,-22.2
O=C(O)CC1Sc2nc3ccccc3n2C1=O (stereo not drawn),-6.9
c1ccc(C2Nc3ccccc3Oc3ccccc32)cc1 (stereo not drawn),-5.8
CCN1CCN(CCC(=O)Nc2ccc3c(c2)OCO3)CC1,31.5
O=C(/C=C/c1ccc(O)cc1)c1ccc(NC2=C(N3CCCCC3)C(=O)c3ccccc3C2=O)cc1,92.8*
CN1CCc2c(sc3c2C(=O)NC(c2cccc(OC(=O)c4cccs4)c2)N3)C1 (stereo not drawn),72.1*
CCOC(=O)c1c(-c2ccccc2)c(C(C)=O)c(=O)n(C)c1C,-45.6
Cc1ccc(S(=O)(=O)N2CCCC(C(=O)NCc3ccco3)C2)cc1Cl (stereo not drawn),56.2*
O=C(CN1CCN(Cc2ccccc2)CC1)N1CCCc2c1c(=O)oc1ccc(O)cc21,18.0
c1ccc(-c2csc3ncnc(NCCCN4CCOCC4)c23)cc1,50.9*
COC(=O)[C@H](C)NC(=O)Nc1ccc(C)c(C)c1,-1.3
COc1ccccc1NC1=C(N2CCCCC2)C(=O)c2ccccc2C1=O,90.2*
CC(C)CCN1C(=O)c2ccc(C(=O)NCc3ccco3)cc2C1=O,-31.9
CCc1ccccc1NS(=O)(=O)c1ccc(SC)cc1,-9.6
O=Nc1c2nc3ccccc3n(O)c-2c2ccccc12,-39.7
O=C1C(Nc2cccc(O)c2)=C(N2CCCCC2)C(=O)c2ccccc21,80.7*
CCCOc1ccc(C(CC(=O)O)NC(=O)C23CC4CC(CC(C4)C2)C3)cc1 (stereo not drawn),-16.7
O=C1CC(c2ccccc2)c2cc(O)ccc2O1 (stereo not drawn),70.0*
COC(=O)N(NC(=O)C(O)(c1ccccc1)c1ccccc1)c1ccccc1,18.3
CCOC(=O)c1c(C)oc2c1c(C=NCC1CCCO1)c(O)c1ccccc12 (stereo not drawn),43.9
O=C1OC(Nc2ncccn2)c2ccccc21 (stereo not drawn),-26.2
CCOC(=O)c1c(C)oc2c1c(C=NCc1ccccn1)c(O)c1ccccc12,56.6*
SMILES,YopH PTP inh
CNC(=O)c1ccsc1NC(=O)c1ccc2c(c1)CCCC2,-34.5
Cc1cc(C)c2c(=O)[nH]c(SCC(=O)NCc3ccccc3)nc2n1,-38.7
COc1ccc(C(=O)On2c(-c3ccc(Br)cc3)nc3ccccc3c2=O)cc1,-8.4
O=C(CN1CCN(c2ncccn2)CC1)N1CCCc2c1c(=O)oc1ccc(O)cc21,47.8
COC(=O)N(NC(=O)C(O)(CCC(C)C)CCC(C)C)c1ccccc1,69.7*
CCOC(=O)c1ccc(Nc2nc(C(=O)OCC)nc3ccccc23)cc1,14.5
CCn1nc(-c2ccccc2)c2nc3ccccc3nc21,-19.7
Cc1ccnc(SCC(=O)Nc2sc3c(c2C#N)CCC(C(C)(C)C)C3)n1 (stereo not drawn),1.1
COc1ccc(C(NC(=O)/C=C/c2ccco2)c2ccc(OC)cc2)cc1,-6.4
CCOC(=O)c1c(C)oc2c1cc(O)c1ccccc12,2.3
CCOC(=O)c1cccc2c1-c1ccccc1/C2=N/O,-42.5
CCOC(=O)N1CCN(C(=O)COc2cc(=O)n(CC)c3ccccc23)CC1,-30.4
Nc1ccc(-n2ccnc2)cc1,-46.2
CC(=O)Nc1ccc(C(=O)OCC(=O)NC(=O)NC(C)(C)C)cc1,-21.6
OCCOCCNc1ncnc2c1cnn2-c1ccc(Cl)cc1,-32.5
CCCOc1ccccc1-n1sc2c(c1=S)-c1cc(OC)cc3c1N(C(=O)C3=O)C2(C)C,-3.3
CC(=O)OCC1OC(n2ccc(=O)[nH]c2=O)C(O)C1O (stereo not drawn),-11.5
Cc1cc(C)c2c(c1)cc(C)c1nnc(SCC(=O)Nc3ccccc3N3CCOCC3)n12,-39.7
CN1CCc2cc3c(c4c2[C@H]1[C@H](O)c1ccccc1-4)OCO3,101.0*
CCCCNc1cc(NC(C)=O)cc2cc(OC)c(OC)cc12,79.6*
CCN(CC)c1ccc(/C=N/Nc2ccc(C)cc2)c(O)c1,82.8*
Cc1c(CN(C)C)c2c(n1C)C(=O)c1ccc(Br)cc1-2,0.4
CCOc1ccc(NC(=O)CN2CCN(CC(=O)Nc3ccc(F)c(F)c3)CC2)cc1,-27.9
O=C1CC(N(O)c2ccccc2)C(=O)N1Cc1ccccc1 (stereo not drawn),56.7*
CN1CCN(c2cc(N3CCCCCC3)c(F)cc2[N+](=O)[O-])CC1,-15.7
SMILES,YopH PTP inh
CCC(C)(NC(=O)c1cccc(N2C(=O)CSC2c2ccccc2)c1)C(=O)Nc1ccccc1C (stereo not drawn),-18.9
CC(=O)NC(NC(C)=O)c1cccc(OCc2ccccc2)c1,14.3
Cc1nc2cc(N3CCN(C)CC3)c(NC(=O)Cc3ccccc3)cc2c(=O)n1Cc1ccccc1,-27.4
CCn1c(SCC(=O)Nc2ccccc2OC)nc2ccccc2c1=O,-5.6
COc1ccc(-c2cc(C(=O)O)c3c(C)nn(-c4ccccn4)c3n2)cc1,-9.4
COc1ccc(Nc2c3c(nc4c(-c5ccccc5)c(C)nn24)CCC3)cc1,-22.4
COC(=O)c1cccc(NC(=O)c2cccc(OC)c2)c1,-20.5
COc1ccc(C(=O)CSc2nnc(C3CC3)n2N)cc1,-3.6
COc1cc2c(cc1NC(=O)CSc1nc3cc(Cl)ccc3s1)oc1ccccc12,-17.4
NC(=S)Nc1cccc2cccnc12,-24.6
Cc1cc(C)nc(SCC(=O)Nc2sc3c(c2C#N)CCC(C)C3)n1 (stereo not drawn),93.5*
O=C(/C=C/c1ccc(O)c(O)c1)c1ccc(S(=O)(=O)N2CCCCCC2)cc1,-14.0
CNc1nc(Sc2ccccc2)cc(C(F)(F)F)n1,-25.1
COc1ccc(N=CC2=C(Nc3ccc(OC)cc3)c3c(C)nn(-c4ccccn4)c3CC2)cc1,50.9*
CCCC(=O)Nc1cc(OC)c(OC)cc1C(=O)O,-29.1
CCc1nc(-c2ccc(OC)c(OC)c2)cc2cc(OC)c(OC)cc12,-21.3
CCCCNC(=S)N(C)/N=C/c1ccccc1F,-27.3
N#Cc1ccccc1NC(=O)Nc1ccc(Cl)cc1,-21.6
O=C(CCN1CCc2ccccc2C(c2ccccc2)C1)c1ccc2c(c1)OCCO2 (stereo not drawn),-19.1
Cc1ccccc1N1C(=O)CC(N(O)c2ccccc2)C1=O (stereo not drawn),28.7
O=C(CCc1ccc(S(=O)(=O)NCc2ccccc2)cc1)N1CCN(Cc2ccc3c(c2)OCO3)CC1,-1.3
COc1ccc(C(=O)c2c(C)c3cc(C)ccc3n2CC(O)CN2CCOCC2)cc1 (stereo not drawn),-6.8
CCOC(=O)N1CCc2c(sc3c2C(=O)NC(c2ccccc2)N3)C1 (stereo not drawn),-7.1
CS(=O)(=O)NCCSCc1c(Cl)cccc1Cl,-27.3
CC(C)CCC(O)(CCC(C)C)C(=O)NNc1ccccc1,-36.2
SMILES,YopH PTP inh
Cc1ccc(C)c(-n2nnnc2SCC(=O)c2ccc3c(c2)NC(=O)CO3)c1,-33.7
COc1ccc(-c2cc(C)nc(SCc3cccc(C(=O)O)c3)n2)cc1,-0.5
COC1=C(Nc2ccc(C)cc2)C(=O)c2ccccc2C1=O,-2.4
c1csc(-c2csc3ncnc(NCCCN4CCOCC4)c23)c1,10.8
Cc1cc(C)nc(SCC(=O)Oc2ccc3oc(=O)cc(C)c3c2)n1,51.5*
CSc1nc(-c2ccccc2)nn1C(=O)c1ccccc1,-19.9
